{"source": "paper PMC12864922", "about": "“TDP-43 directly inhibits mRNA accumulation in neurites through modulation of mRNA stability”", "binders": {"B1": {"name": "ENSMUSG00000061578.22|Ksr2|4:9;112:122;211:217;222:226 (ssRNA)", "RNA": "GGGAGUUCUACAGUCCGACGAUCGCUUCGAUAUCCGCAUGCUAACCACACACAUGACGUCACAGAGGCUGUCCACACCUUCGACUUGUACCCCGUUACUCAGGCACGAUCAGGGACCACUCAACUAGGACCAAACUGGGCCAGAGAGGGUCCCAACACACCACACAAGGAGCCACAGACUGAGCACACCACCUCGGACUGUGGAGACCAAGACACAUGCCCAGUGGGCAGACUCAGACUCACACGCUGGACCACACACACCGCAACACACUACACAUGGACAGGGCCAACUGCUAUCCUUCUGCUCUUGCGGUCGCACUAGUGUGGAAUUCUCGGGUGUCAAGG"}, "B2": {"name": "ENSMUSG00000031028.295|Tub (ssRNA)", "RNA": "GGGAGUUCUACAGUCCGACGAUCGCUUCGAUAUCCGCAUGCUAUCCCAGGUUGGACACUCGACGAAAGGCACACCUGCUGCAGCAGGUUCUGACACACCUGAGCCAUACAUUGCCAUCAGAGAACCCUCAGCGAGGUAGCCUUUGUUUACAGUCUAGUUUCUAGAGGGCAGUAGGACUUCCAUGCUGGGGCUGGCCUAUCUCCUGAUGAAAGAUUACAGUGCCAUCUCCUUCCCAUAGUUCUGUGUCUGCCCUCCCUCCCUGACUUUAUAGGGAGAAAUCUCCUGACAUUAGAGGUGAUAGAACUCUUGCGGUCGCACUAGUGUGGAAUUCUCGGGUGUCAAGG"}, "B3": {"name": "ENSMUSG00000031028.549|Tub (ssRNA)", "RNA": "GGGAGUUCUACAGUCCGACGAUCGCUUCGAUAUCCGCAUGCUAAUAGAUGGACAGCCUGGUUUCCCUUCUCAGCAGUCCUGGCCUCCCCUUCUCUGUAUUCCUUGCCCCAGCUACGAUAUCCUCAUGGGAUUUCAGGAUGCCAGGUGCCAUCAAAGCAUGCUUUUUUGUGGUGCCUAGCACUGUGACUGGGGCCCAACUGCCCUGCAGAGUUGGGACCUUGCACUGCCCUAGACCCUGGCUUUAGAUCUGCUUCAGUCUCCAGAACAGGCUAUGGGAUAGAUUUUUCUUUCAGUUUAUGGCCACUCUUGCGGUCGCACUAGUGUGGAAUUCUCGGGUGUCAAGG"}, "B4": {"name": "ENSMUSG00000061578.336|Ksr2 (ssRNA)", "RNA": "GGGAGUUCUACAGUCCGACGAUCGCUUCGAUAUCCGCAUGCUAGGAGUGACCAGUCACCUGCCUCCCAGGGUUCUGCCUUGCCCUUAAGCUAGGGUCCUUCAAGCAUCCACAGACUUAGAGUGUGGUGGUAACAUGCUUGUAAUCCUGGCACUCUGGAGGCUGAGGCAGGAGGAUAACAAGUCUAGACUAUAUAUGAUUUCUGAGGGUCUGUUAGUGAAUAAGUACCUGGAUGACAUGGGACAAGUCCCAGCCUUCCCUGCUCCUGCGCUGCUCUUCCUCUUAUGGGAUAGGGUCUAGGUCAACUCUUGCGGUCGCACUAGUGUGGAAUUCUCGGGUGUCAAGG"}, "B5": {"name": "ENSMUSG00000061578.503|Ksr2 (ssRNA)", "RNA": "GGGAGUUCUACAGUCCGACGAUCGCUUCGAUAUCCGCAUGCUAGGGAUUAAAGGUGUGUACCACCAUUGCAAUCUUGAACUCUUGACCAAUAGAAAUCCUAGACUAGUGUUGCUAGGCAACUGACUGUAUUCAGGACACCCAGGGUGGGAGGUGGAUGGAGCUCUUGCCUAACACACACCAAGCCCCAAGUUCCAUCCCCAGUCCCACACAAACCAGAUAUGAUGGUGUGUGCCUAUGUCCCCCACACACGAGAGAGCUGGAGGCAGGAGGAUCAGAAGUUCAGGGCCAUCCUUAAUCAUACACUCUUGCGGUCGCACUAGUGUGGAAUUCUCGGGUGUCAAGG"}, "B6": {"name": "ENSMUSG00000031028.294|Tub|205:209 (ssRNA)", "RNA": "GGGAGUUCUACAGUCCGACGAUCGCUUCGAUAUCCGCAUGCUAUAGAUUUCCCAGGUUGGACACUCGACGAAAGGCACACCUGCUGCAGCAGGUUCUGACACACCUGAGCCAUACAUUGCCAUCAGAGAACCCUCAGCGAGGUAGCCUUUGUUUACAGUCUAGUUUCUAGAGGGCAGUAGGACUUCCAUGCUGGGGCUGGCCUAUCUCCUGAUGAAAGAUUACAGUGCCAUCUCCUUCCCAUAGUUCACACACUGCCCUCCCUCCCUGACUUUAUAGGGAGAAAUCUCCUGACAUUAGAGGUGCUCUUGCGGUCGCACUAGUGUGGAAUUCUCGGGUGUCAAGG"}, "B7": {"name": "ENSMUSG00000032194.156|Kank2|226:232 (ssRNA)", "RNA": "GGGAGUUCUACAGUCCGACGAUCGCUUCGAUAUCCGCAUGCUAAAAAAAGAAAAAAGGCCAUUCCGGAGUGACUCCCAGCAUCACAGCCCAGAACCUCCUCCUCAAAGGAGAGUAAACAGAGACUGUGAUACUGACCAAGUACAGGCGCUCGCUAUGAAGCCCAUAUGUUCCUGAUUAAGAGCUGGCUGGCCUCAGAGCACUCCCAGAACUAGCUUAAAGUGACAGGCUUUGCUGAAAUCCAAAGGGACAAAAGAGUAGUUUUAUGUUACACACAUUGUUUUUAAUGCCCUGGAGCUCCUGCUCUCUUGCGGUCGCACUAGUGUGGAAUUCUCGGGUGUCAAGG"}, "B8": {"name": "ENSMUSG00000061578.741|Ksr2 (ssRNA)", "RNA": "GGGAGUUCUACAGUCCGACGAUCGCUUCGAUAUCCGCAUGCUAUUUAAAUACCUGCUGCAGGCCUCCCAUCUCUGGCUCUUUGUUUCCACUCUGGCCCAAGUUUGAGUCUCCAUAUGGGCCCUUCCUGUCCUCAUGCCCUGCCUGUCUUCAUUCCACCCAUCCACCCUCCUAAGGAUUGGUCUUGUUCCGAGAGUGAUCCUGGUAACGCCAAGCCUCCCUCUGCCCCUGUGUUGGCUUCUGUGACGGACUACCACACACCAAGAGGUUUUUCACAGUGAAGAUGUAUGCUCUCACCAUCCUACCUCUUGCGGUCGCACUAGUGUGGAAUUCUCGGGUGUCAAGG"}, "B9": {"name": "ENSMUSG00000061578.701|Ksr2|49:53 (ssRNA)", "RNA": "GGGAGUUCUACAGUCCGACGAUCGCUUCGAUAUCCGCAUGCUAUACUCCCAGAUCUGGGGUGAUCUCUUGAGGUGCCUUCCUGUAGUCUCUACACACAUCUUCUUCUAAGACCACUAAUAACACCGCCUUUCUCCUUGAUCCGGGCCUCAGACCUCUUCAGAGAUUCUUUCUCUGAAUGUACGUGGGGGACUCCAACAGAUGUUGGGAGAAGACUCAAUAUGAGCAUACGGGGUCAUUGUUCAAUCCUGUAUCAAGACCUUGGAGUUGUCUAAGGCUGUGGGUUUUAAAUACCUGCUGCAGGCCUCUUGCGGUCGCACUAGUGUGGAAUUCUCGGGUGUCAAGG"}, "B10": {"name": "ENSMUSG00000061578.1457|Ksr2|1:5;96:100 (ssRNA)", "RNA": "GGGAGUUCUACAGUCCGACGAUCGCUUCGAUAUCCGCAUGCUACAUACUGAAUGAAUGGAUGAUGGAUGAAUGGAUGGGUAGGUGGGUAGAUAGGUAUAUGAAUGAAUGGAUGAAUGGAUGGGUGAAUGGAUGGAUAGCAUACUGAAUAAAUGGAUGGAUGGAUGGAUUGAUUUGUGAAUGAAUGGAUGAAUGGAUGGGUAGGUGGGUGGAUGCAUAGGCAAGUAGAUGAAUGAAUAUGUGGGUAGAAGGGUGAGUGGGUGGAUGAAUGGAUGGAUAGGUUGGUAGGUUAAUGUAUUCGUGGACUCUUGCGGUCGCACUAGUGUGGAAUUCUCGGGUGUCAAGG"}, "B11": {"name": "ENSMUSG00000061578.1461|Ksr2|72:76 (ssRNA)", "RNA": "GGGAGUUCUACAGUCCGACGAUCGCUUCGAUAUCCGCAUGCUAUGAAUGGAUGGGUAGGUGGGUAGAUAGGUAUAUGAAUGAAUGGAUGAAUGGAUGGGUGAAUGGAUGGAUAGCAUACUGAAUAAAUGGAUGGAUGGAUGGAUUGAUUUGUGAAUGAAUGGAUGAAUGGAUGGGUAGGUGGGUGGAUGCAUAGGCAAGUAGAUGAAUGAAUAUGUGGGUAGAAGGGUGAGUGGGUGGAUGAAUGGAUGGAUAGGUUGGUAGGUUAAUGUAUUCGUGGAUGGGUGAAUGGAUGGAUGGAUAGACUCUUGCGGUCGCACUAGUGUGGAAUUCUCGGGUGUCAAGG"}, "B12": {"name": "ENSMUSG00000061578.1464|Ksr2 (ssRNA)", "RNA": "GGGAGUUCUACAGUCCGACGAUCGCUUCGAUAUCCGCAUGCUAGGUAGAUAGGUAUAUGAAUGAAUGGAUGAAUGGAUGGGUGAAUGGAUGGAUAGGUAUGUGAAUAAAUGGAUGGAUGGAUGGAUUGAUUUGUGAAUGAAUGGAUGAAUGGAUGGGUAGGUGGGUGGAUGCAUAGGCAAGUAGAUGAAUGAAUAUGUGGGUAGAAGGGUGAGUGGGUGGAUGAAUGGAUGGAUAGGUUGGUAGGUUAAUGUAUUCGUGGAUGGGUGAAUGGAUGGAUGGAUAGAUAGAUGGGAAGGUGGAUGCUCUUGCGGUCGCACUAGUGUGGAAUUCUCGGGUGUCAAGG"}, "B13": {"name": "ENSMUSG00000061578.1464|Ksr2|54:58 (ssRNA)", "RNA": "B12 RNA with G97C, U98A, A99U, U100A, G101C"}, "B14": {"name": "ENSMUSG00000061578.1458|Ksr2|90:94 (ssRNA)", "RNA": "GGGAGUUCUACAGUCCGACGAUCGCUUCGAUAUCCGCAUGCUAGAAUGAAUGGAUGAUGGAUGAAUGGAUGGGUAGGUGGGUAGAUAGGUAUAUGAAUGAAUGGAUGAAUGGAUGGGUGAAUGGAUGGAUAGCAUACUGAAUAAAUGGAUGGAUGGAUGGAUUGAUUUGUGAAUGAAUGGAUGAAUGGAUGGGUAGGUGGGUGGAUGCAUAGGCAAGUAGAUGAAUGAAUAUGUGGGUAGAAGGGUGAGUGGGUGGAUGAAUGGAUGGAUAGGUUGGUAGGUUAAUGUAUUCGUGGAUGGGUGCUCUUGCGGUCGCACUAGUGUGGAAUUCUCGGGUGUCAAGG"}, "B15": {"name": "ENSMUSG00000061578.1460|Ksr2|78:82 (ssRNA)", "RNA": "GGGAGUUCUACAGUCCGACGAUCGCUUCGAUAUCCGCAUGCUAGAUGGAUGAAUGGAUGGGUAGGUGGGUAGAUAGGUAUAUGAAUGAAUGGAUGAAUGGAUGGGUGAAUGGAUGGAUAGCAUACUGAAUAAAUGGAUGGAUGGAUGGAUUGAUUUGUGAAUGAAUGGAUGAAUGGAUGGGUAGGUGGGUGGAUGCAUAGGCAAGUAGAUGAAUGAAUAUGUGGGUAGAAGGGUGAGUGGGUGGAUGAAUGGAUGGAUAGGUUGGUAGGUUAAUGUAUUCGUGGAUGGGUGAAUGGAUGGAUGCUCUUGCGGUCGCACUAGUGUGGAAUUCUCGGGUGUCAAGG"}}, "note": "Positions count from the first letter of the chain named. In all, about 9,900 sequences were measured (“r (bound/input frequency ratio)”: median about 0.7, highest 2% from about 6.5 on). For the sample, the highest values were picked, then their nearest neighbours and some sequences at random."}
{"target": "TDP-43 (Homo sapiens, UniProt Q13148 1-414)", "sequence (Q13148 whole entry)": "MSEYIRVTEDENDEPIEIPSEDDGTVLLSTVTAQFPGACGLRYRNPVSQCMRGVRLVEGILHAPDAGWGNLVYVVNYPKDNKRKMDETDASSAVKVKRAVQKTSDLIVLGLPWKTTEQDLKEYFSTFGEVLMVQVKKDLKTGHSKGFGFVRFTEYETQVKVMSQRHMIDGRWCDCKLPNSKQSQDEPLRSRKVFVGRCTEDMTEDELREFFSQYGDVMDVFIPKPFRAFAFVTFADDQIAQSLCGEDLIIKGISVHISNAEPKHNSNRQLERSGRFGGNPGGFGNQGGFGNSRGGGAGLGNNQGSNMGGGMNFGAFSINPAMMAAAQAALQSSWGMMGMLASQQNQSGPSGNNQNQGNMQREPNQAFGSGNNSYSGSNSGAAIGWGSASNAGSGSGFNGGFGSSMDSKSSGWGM", "test": "RNA Bind-n-Seq with designed 260-mer pool; 25 mM Tris-HCl, 150 mM KCl, 3 mM MgCl2, BSA (printed 500 mg/mL), 20 units/mL SUPERase IN; pH not stated; 500 nM RNA pool, 1 h, 4 C; TDP-43 5, 50, 500 nM; high values mean tight binding", "details": "protein: recombinant; tags: SBP (GST cleaved off with PreScission; pGEX-GST-SBP)", "how_it_was_run": "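Recombinant SBP-tagged TDP-43 at 5, 50 or 500 nM was captured on streptavidin beads, then incubated 1 h at 4 °C with 500 nM of an in vitro-transcribed 260-nt 3′ UTR oligo pool in 25 mM Tris-HCl, 150 mM KCl, 3 mM MgCl2, BSA and SUPERase IN. Bound RNA was washed, eluted with biotin, reverse transcribed, PCR-amplified and sequenced. Binding is R, each oligo's mapped-read-normalized abundance in the bound sample divided by its abundance in input. Duplicates used two independent protein batches.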"}
{"binder": "B1", "binding signal": "1.84 R (bound/input frequency ratio)"}
{"binder": "B2", "binding signal": "0.563 R (bound/input frequency ratio)"}
{"binder": "B3", "binding signal": "0.419 R (bound/input frequency ratio)"}
{"binder": "B4", "binding signal": "0.934 R (bound/input frequency ratio)"}
{"binder": "B5", "binding signal": "1.74 R (bound/input frequency ratio)"}
{"binder": "B6", "binding signal": "0.471 R (bound/input frequency ratio)"}
{"binder": "B7", "binding signal": "0.257 R (bound/input frequency ratio)"}
{"binder": "B8", "binding signal": "2.01 R (bound/input frequency ratio)"}
{"binder": "B9", "binding signal": "0.26 R (bound/input frequency ratio)"}
{"binder": "B10", "binding signal": "5.06 R (bound/input frequency ratio)"}
{"binder": "B11", "binding signal": "4.58 R (bound/input frequency ratio)"}
{"binder": "B12", "binding signal": "5.55 R (bound/input frequency ratio)"}
{"binder": "B13", "binding signal": "7.9 R (bound/input frequency ratio)"}
{"binder": "B14", "binding signal": "6.91 R (bound/input frequency ratio)"}
{"binder": "B15", "binding signal": "5.37 R (bound/input frequency ratio)"}
